Laboratory results from PubChem BioAssay.
Active and inactive are the calls of the source.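 Rule for the calls, unless noted: active = inhibition at or above 50% at 10 µM; inactive = inhibition below 50%.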

Tests used:
[1] = inhibitors of TNFa-induced NFkB p65 translocation, primary screen, imaging, HUVEC, MLSMR starter and 10KST1 sets (AID 438;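 active = inhibition above 20% together with a positive visual image hit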;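 note: compound added about 3h40 before a 20 min TNFalpha stimulation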;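 for inhibition: signal is the nuclear over cytoplasmic p65 intensity ratio per well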); details: HUVEC TNFa-induced p65 nuclear translocation; cell count: measured here: nuclei count (cytotoxicity indicator), at 2.08 µM; inhibition: at 2 µM, stronger effect = higher value, 0% TNFa-plus-vehicle, 100% no-TNFa wells
[2] = reduction of polyQ htt aggregates in cells – imaging, exon1htt(103Q)mCFP cells, high-content imaging, primary screen (AID 483;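 active = visual image review flags a hit and inhibition of aggregation exceeds 20%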;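 note: compound exposure lasted 3 days before fixation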;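 for nuclei count: percent of the per-plate median nuclei count of sample wells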); details: exon1htt(103Q)mCFP cell line, aggregate imaging, at 2 µM; inhibition of aggregation: stronger effect = higher value; nuclei count: measured here: cell count, toxicity
[3] = endothelial E-selectin expression blockers – imaging, HUVEC, immunofluorescence, MLSMR starter and 10KST1 sets, primary screen (AID 487;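 active = visually confirmed hit in the image check and inhibition above 20%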;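 for inhibition: signal is fraction of cell area covered by stained E-selectin grains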;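 for nuclei count: 100% = median nuclei count of all wells on the same plate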); details: HUVEC TNFalpha-induced E-selectin immunofluorescence imaging, at 2 µM; inhibition: stronger effect = higher value; nuclei count: measured here: cell number, toxicity
[4] = molecular target: Voltage-gated potassium channel subunit beta-2 (Rattus norvegicus) (UniProt P62483); experiment: inhibitors of rat Kvbeta2 reductase activity – biochemical, NADPH fluorescence, primary screen (AID 622;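 active = fluorescence slope higher than the sample average by over 3 SD, cut at about -0.22 in these data, passing the limit was not always enough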;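 note: slope of raw intensity against log time taken from 70 to 1610 s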); details: recombinant KvBeta, 4-cyanobenzaldehyde reduction, at 10 µM, stronger effect = higher value
Sequence of Voltage-gated potassium channel subunit beta-2 (Rattus norvegicus) (P62483 whole entry, looked up): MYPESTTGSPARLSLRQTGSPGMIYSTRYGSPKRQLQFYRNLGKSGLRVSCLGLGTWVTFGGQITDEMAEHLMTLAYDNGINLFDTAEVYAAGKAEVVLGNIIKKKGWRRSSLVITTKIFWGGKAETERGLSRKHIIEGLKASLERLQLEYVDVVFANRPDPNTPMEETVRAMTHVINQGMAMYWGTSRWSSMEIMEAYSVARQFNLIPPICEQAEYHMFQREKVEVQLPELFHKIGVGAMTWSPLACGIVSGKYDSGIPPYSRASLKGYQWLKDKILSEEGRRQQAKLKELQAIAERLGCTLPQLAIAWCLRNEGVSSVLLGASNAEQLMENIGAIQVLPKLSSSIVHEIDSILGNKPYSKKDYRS

[5] = molecular target: Voltage-gated potassium channel subunit beta-2 (Rattus norvegicus) (UniProt P62483); experiment: enhancers of rat Kvbeta2 NADPH turnover – biochemical, NADPH fluorescence, primary screen (AID 623;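 active = NADPH fluorescence slope more negative than the mean of all samples by about 3 SD, 99.7% confidence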;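 note: fluorescence intensity change per second fitted from 20 to 320 s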); details: Recombinant KvBeta, NADPH fluorescence decrease slope, 10 min; at 10 µM; stronger effect = lower value
[6] = molecular target: Alpha-2C adrenergic receptor (Homo sapiens) (UniProt P18825); experiment: compounds altering alpha2C-coupled GIRK flux – cell-based, HEK293 alpha2C/GIRK1/2, thallium flux, primary screen (AID 624;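 active = fluorescence slope after compound addition differing from the mean of all screened samples at 99.7% confidence, in either direction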;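 note: slope of fluorescence ratio to pre-addition baseline per second over 15 to 24 s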); details: thallium flux BTC fluorescence, at 10 µM, actives lie on both sides
Sequence of Alpha-2C adrenergic receptor (Homo sapiens) (P18825 whole entry, looked up): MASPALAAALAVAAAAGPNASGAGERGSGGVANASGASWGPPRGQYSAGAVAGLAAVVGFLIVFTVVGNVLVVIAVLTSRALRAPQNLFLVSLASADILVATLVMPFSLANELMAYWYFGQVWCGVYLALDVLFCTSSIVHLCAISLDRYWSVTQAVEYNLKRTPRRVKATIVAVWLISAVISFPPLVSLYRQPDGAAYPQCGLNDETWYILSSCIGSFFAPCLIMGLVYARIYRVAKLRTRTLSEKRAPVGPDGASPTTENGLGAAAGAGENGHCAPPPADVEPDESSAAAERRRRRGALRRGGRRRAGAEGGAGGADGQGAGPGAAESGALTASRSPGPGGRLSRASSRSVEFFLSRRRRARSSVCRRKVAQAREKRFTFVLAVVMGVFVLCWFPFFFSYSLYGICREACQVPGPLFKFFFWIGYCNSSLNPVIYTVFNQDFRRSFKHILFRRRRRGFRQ

[7] = blockers of RIG-like receptor reporter activation – cell-based, Sendai virus stimulus, luciferase, 10K MLSCN set, TLR/RLR signaling modifier project, primary screen (AID 602276); details: HEK293 RL24 IRF3 luciferase reporter, at 10 µM, stronger effect = higher value;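 note: firefly luciferase from ISG56 promoter only with Renilla not read in this screen; 0% = Sendai virus plus DMSO and 100% = medium plus DMSO without virus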
[8] = TLR3 IRF3 reporter activation blockers – cell-based, poly I:C stimulus, luciferase, 10K MLSCN set, primary screen (AID 602277;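 active = inhibition of the reporter signal at or above 50%; inactive = inhibition below 50%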); details: HEK293-TLR3 RL24 IRF3 luciferase reporter, at 10 µM, stronger effect = higher value

Row | SMILES | cell count [1] | inhibition [1] | inhibition of aggregation [2] | nuclei count [2] | inhibition [3] | nuclei count [3] | fluorescence slope [4] | NADPH fluorescence slope [5] | slope [6] | inhibition [7] | inhibition [8]
1 | CCn1cc(C(=O)NCCCOC)c(=O)c2cc(S(=O)(=O)N(C)C)ccc21 | 693 | -5% (inactive) | 6% (inactive) | 82.6% | -42.6% (inactive) | 112% | -0.418 (inactive) | 3.3e-05 (inactive) | 0.00533 (inactive) | 4.09% (inactive) | 31.3% (inactive)
2 | O=C(c1ccc(Cl)cc1)N1CCCOC1 | 784 | -9.7% (inactive) | -49% (inactive) | 99.2% | -84.3% (inactive) | 111% | -0.32 (inactive) | -4.9e-05 (inactive) | 0.00521 (inactive) | 10.5% (inactive) | 18.6% (inactive)
3 | CC1Cc2nc(SCC(N)=O)n(Cc3ccccc3)c(=O)c2S1 (stereo not drawn) | 633 | -14% (inactive) | 1.8% (inactive) | 90.7% | -15.2% (inactive) | 113% | -0.438 (inactive) | 2.5e-05 (inactive) | 0.00575 (inactive) | -2.11% (inactive) | 36% (inactive)
4 | O=C(O)CCC1(C(=O)O)OCCc2ccccc21 (stereo not drawn) | 470 | 2.9% (inactive) | -4.2% (inactive) | 99.2% | -99.4% (inactive) | 118% | -0.599 (inactive) | -3.7e-05 (inactive) | 0.00588 (inactive) | 8.34% (inactive) | 17.4% (inactive)
5 | O=C(NC(=O)c1ccc(Cl)cc1)Nc1cc(N2CCCCC2)ncn1 | 333 | 5.5% (inactive) | 11.3% (inactive) | 85.1% | -70% (inactive) | 89.5% | -0.48 (inactive) | -4.9e-05 (inactive) | 0.00674 (inactive) | 13.2% (inactive) | 9.71% (inactive)
6 | Cc1cc(C)n2nc(SCC(=O)N(C)c3ccccc3)nc2n1 | 370 | -5.3% (inactive) | -25.2% (inactive) | 115% | -24.2% (inactive) | 103% | -0.462 (inactive) | -4.2e-05 (inactive) | 0.0068 (inactive) | 5.25% (inactive) | 24.1% (inactive)
7 | Cc1occc1C(=O)N1CCN(c2ncccn2)CC1 | 347 | -12.5% (inactive) | 5% (inactive) | 102% | -117% (inactive) | 101% | -0.356 (inactive) | 6.9e-06 (inactive) | 0.00583 (inactive) | -8.62% (inactive) | 4.37% (inactive)
8 | CN(C)CCNc1oc(-c2ccccc2F)nc1C#N | 648 | 7.1% (inactive) | -11.1% (inactive) | 110% | -40% (inactive) | 116% | -0.062 (active) | 9.2e-06 (inactive) | 0.00579 (inactive) | 0.672% (inactive) | 34.3% (inactive)
